Assay outcomes: PubChem, several laboratories
Shown are actives, neighbours in structure and some others; about 12% of the full set was active somewhere.
PLAP act – activators of human placental alkaline phosphatase; AID 696; activation fold at 20 µM; hit rate 1.2% among 96,000; purified PLAP enzyme, luminescent substrate read-out; hits give high values; P05187; in the data active means activation fold above about 2
Cav3 T inh – human Cav3.2 channel inhibition, primary screen | hit rate 4% among 100,000 | AID 449739 | O95180 | Cav3.2-expressing cells, Fluo-4 calcium fluorescence FDSS; hits give low values | B-score at 10 µM;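 active means single-dose well whose peak fluorescence ratio is a statistical outlier from its plate by either plate-standardised score or position-corrected B-score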
DAT uptake mod – human DAT dopamine uptake with cocaine, either direction. Q01959. LLC-PK1 hDAT cells, [14C]-dopamine uptake with cocaine IC80; actives deviate in either direction. B-score at 10 µM. hit rate 1.3% among 110,000;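 active means Z score or B-score, a plate-position-corrected score, falls beyond the plate's 99.7% confidence bounds, in either direction; inactive means both scores lie inside the 99.7% bounds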;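 further: scored against the spread of the other compound wells on the same plate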
PostGolgi ctrl – inhibits growth of the yeast control strain. efflux-deficient yeast background strain, growth absorbance A615, 16 h. hit rate 5% among 98,000. inhibition, % at 10 µM
PostGolgi yeast – growth inhibition of a yeast mutant, post-Golgi transport screen; AID 739; post-Golgi transport phenotypic cell assay; inhibition, % at 10 µM; hit rate 0.9% among 98,000;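 further: yeast cells grown in 1536-well plates; yeast grown about 18 h at 30C before absorbance read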
D1 allo mod – allosteric modulators of human D1 dopamine receptor; P21728; HEK293 D1, CRE-luciferase, dopamine EC30 potentiation; actives deviate in either direction; B-score at 10 µM; hit rate 5.9% among 58,000; AID 641;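 active means luminescence count or its row- and column-corrected plate score outside the 99.7% band of the plate's sample wells, on either side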
Target sequence (P21728 whole entry, looked up): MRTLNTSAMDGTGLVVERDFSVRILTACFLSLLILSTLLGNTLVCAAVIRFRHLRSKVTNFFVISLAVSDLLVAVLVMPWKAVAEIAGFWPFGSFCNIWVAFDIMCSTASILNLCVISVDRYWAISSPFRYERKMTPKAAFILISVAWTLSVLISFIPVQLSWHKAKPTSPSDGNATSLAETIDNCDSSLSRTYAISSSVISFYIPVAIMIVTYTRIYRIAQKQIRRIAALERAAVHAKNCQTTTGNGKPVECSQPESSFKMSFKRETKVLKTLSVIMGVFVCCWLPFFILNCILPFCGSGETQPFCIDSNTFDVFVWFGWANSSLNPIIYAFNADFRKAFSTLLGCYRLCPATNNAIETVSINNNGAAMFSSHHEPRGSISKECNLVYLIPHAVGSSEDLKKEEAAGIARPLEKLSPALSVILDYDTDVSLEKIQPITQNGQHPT
Numbers without * were called inactive. Unless noted, no stated cut-off is given here; in the data, active means inhibition above about 30%; inactive means the rest.

What do the screens show for `OCc1nc2ccccc2n1CCCOc1ccccc1`?
PLAP act: 1.1; Cav3 T inh: -2.6; DAT uptake mod: 0.38; PostGolgi ctrl: 3; PostGolgi yeast: 5; D1 allo mod: -1.4

Results for Cc1ccc(N2CCn3c2nc2c3c(=O)n(CCc3ccccc3)c(=O)n2C)cc1 ?
D1 allo mod: -0.72

How did CC(=O)c1cccc(NC(=O)c2ccco2)c1 do in these assays?
PLAP act: 0.9; Cav3 T inh: 0.26; DAT uptake mod: -0.39; PostGolgi ctrl: 7; PostGolgi yeast: -1

How did COc1ccc(CNC(=O)c2csc(Cc3ccccc3)n2)cc1 do in these assays?
PLAP act: 1; DAT uptake mod: -0.16; PostGolgi ctrl: 22; PostGolgi yeast: -3

Results for CCOc1ccccc1OC(=O)c1ccco1 ?
PLAP act: 1; Cav3 T inh: 0.012; DAT uptake mod: -0.65; PostGolgi ctrl: 36*; PostGolgi yeast: -2; D1 allo mod: -0.2

What do the screens show for `Cc1ccc(NC(=O)CN2CCCN(S(=O)(=O)c3ccc(Br)s3)CC2)cc1`?
PLAP act: 1.7; Cav3 T inh: -4; DAT uptake mod: -0.22; PostGolgi ctrl: 33*; PostGolgi yeast: 16

What do the screens show for `CC1CCCCN1CCNC(=O)c1ccc2c(=O)n(CCc3ccccc3)c(=O)[nH]c2c1` (stereo not drawn)?
PLAP act: 1; PostGolgi ctrl: -3; PostGolgi yeast: 4; D1 allo mod: -3.7*

What do the screens show for `CCN1CCc2c(C#N)c(N3CCOCC3)nc(NCc3ccccc3)c2C1`?
PLAP act: 1.7; Cav3 T inh: -0.088; DAT uptake mod: -0.081; PostGolgi ctrl: 36*; PostGolgi yeast: 5; D1 allo mod: 0.93

What do the screens show for `O=C1c2ccccc2CC1Sc1nnc(-c2ccccn2)o1` (stereo not drawn)?
PLAP act: 2.6*; Cav3 T inh: 0.51; DAT uptake mod: 0.7; PostGolgi ctrl: -1; PostGolgi yeast: -4

How did CCOC(=O)C[n+]1c(C)ccc2c1CCC2 do in these assays?
Cav3 T inh: 0.38; DAT uptake mod: -0.62

How did COc1cccc(NC(=O)c2ccc(-n3cccn3)nc2)c1 do in these assays?
PLAP act: 0.8; Cav3 T inh: 1.5; DAT uptake mod: -1; PostGolgi ctrl: -6; PostGolgi yeast: 11

Results for C/C(=N\NC(=O)c1ccccc1O)C1C(=O)c2ccccc2C1=O ?
PLAP act: 2.1*; Cav3 T inh: -7.2*; DAT uptake mod: -3.7*; PostGolgi ctrl: 9; PostGolgi yeast: -1

Results for COCCNC(C)C(=O)Nc1ccc(Br)cc1 (stereo not drawn) ?
PLAP act: 0.9; Cav3 T inh: 0.013; DAT uptake mod: -0.34; PostGolgi ctrl: 10; PostGolgi yeast: 18; D1 allo mod: -0.23

Results for OCCCc1nc2n(n1)C(c1cccs1)C=C(c1ccccc1)N2 (stereo not drawn) ?
PLAP act: 1.5; Cav3 T inh: -9.9*; DAT uptake mod: 0.9; PostGolgi ctrl: 10; PostGolgi yeast: -1; D1 allo mod: 0.3

How did O=C(Nc1ccccc1N1CCOCC1)c1ccccc1NS(=O)(=O)c1ccc(F)c(F)c1 do in these assays?
PLAP act: 1.1; Cav3 T inh: -4*; DAT uptake mod: -1.7; PostGolgi ctrl: 15; PostGolgi yeast: 4

What do the screens show for `Cc1cc(C)n(-c2nc(NC(C)(C)C)nc(NC(C)(C)C)n2)n1`?
PLAP act: 1; Cav3 T inh: 0.79; DAT uptake mod: 0.21; PostGolgi ctrl: 41*; PostGolgi yeast: 9; D1 allo mod: 0.59

How did Cc1[nH]c2ccccc2c1Cc1nnc(SCc2ccccc2)o1 do in these assays?
PLAP act: 0.9; Cav3 T inh: -8.6*; DAT uptake mod: -1.7; PostGolgi ctrl: 35*; PostGolgi yeast: 11

How did Cc1cc(C)c(N2CCN(S(=O)(=O)N3CCCCCC3)CC2)c(C)c1 do in these assays?
PLAP act: 0.8; Cav3 T inh: -0.054; DAT uptake mod: 0.033; PostGolgi ctrl: 13; PostGolgi yeast: -8; D1 allo mod: 0.26

Results for Cc1cc(C)n2nc(C(=O)NCc3ccccc3)cc2n1 ?
PLAP act: 1.1; Cav3 T inh: 0.29; DAT uptake mod: -0.55; PostGolgi ctrl: 3; PostGolgi yeast: 43*; D1 allo mod: 0.63
